Shown are actives, neighbours in structure and some others; about 1.2% of the full set was active somewhere.
PKA-R1A act = PKA-R1A complex activation | P00514+P68181 | PKA-R1A dissociation, Cy5-IP20 fluorescence polarization; scaled: DMSO 0%, 113 µM cGMP 100% | activation, % at 11.4 µM | actives 0.083% (n = 340,000) | AID 504707;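 active = percent activation above the mean of all tested compounds plus 3 SD, cut at about 19% in these data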;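 also: higher means more PKAc released from R1A so a rise in polarization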
PKA-R2B activ = activators of human PKA-R2B complex; P22694+P31323; PKA-R2B holoenzyme dissociation, Cy5-IP20 fluorescence polarization; R2B truncated from residue 108, S112A mutant; 0% DMSO only, 100% 113 µM cGMP; activation, % at 11.4 µM; actives 0.079% (n = 340,000); AID 504700;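 active = activation above a cutoff set at the mean over all compounds plus 3 SD, cut at about 18% in these data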;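 also: higher means more holoenzyme dissociation and a rise in polarization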
Rev-erbA mod = modulators of human Rev-erb alpha DNA binding | Rev-erbα–FITC-DNA binding, fluorescence polarization, 90 min | activity, % at 10 µM | actives 0.79% (n = 370,000) | AID 1259318;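 active = activity above about 14%, limit read from the data; passing the limit was not always enough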;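 also: 0% = DMSO wells with 35 nM protein and 100% = DMSO wells with 750 nM protein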
Target sequence (P20393 whole entry, looked up): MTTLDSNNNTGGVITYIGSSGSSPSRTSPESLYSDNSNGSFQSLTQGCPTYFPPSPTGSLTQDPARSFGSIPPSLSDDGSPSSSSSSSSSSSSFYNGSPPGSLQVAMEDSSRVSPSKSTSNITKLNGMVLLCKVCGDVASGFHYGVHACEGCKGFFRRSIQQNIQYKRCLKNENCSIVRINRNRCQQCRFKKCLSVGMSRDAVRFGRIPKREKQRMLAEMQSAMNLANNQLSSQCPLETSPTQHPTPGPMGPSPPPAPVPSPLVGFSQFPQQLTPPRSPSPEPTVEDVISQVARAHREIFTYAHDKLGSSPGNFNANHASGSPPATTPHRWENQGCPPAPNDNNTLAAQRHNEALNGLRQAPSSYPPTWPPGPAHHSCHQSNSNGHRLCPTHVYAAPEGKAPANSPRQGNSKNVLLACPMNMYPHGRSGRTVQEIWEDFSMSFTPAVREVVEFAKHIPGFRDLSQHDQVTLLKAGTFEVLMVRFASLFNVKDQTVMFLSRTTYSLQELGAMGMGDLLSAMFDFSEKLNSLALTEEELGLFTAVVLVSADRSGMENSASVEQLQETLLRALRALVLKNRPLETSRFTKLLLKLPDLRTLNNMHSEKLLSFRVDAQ
PG9 Ab binder = PG9 antibody binding by small molecule. TR-FRET gp120-PG9 antibody binding. inhibition, % at 6.7 µM. actives 0.43% (n = 360,000); in the data active = inhibition above about 8.5%
R1A FP artifact = FP assay interference, PKA-R1A counter-screen | AID 504799 | actives 7% (n = 280) | shares compounds with PKA-R1A act | activation, % at 11.4 µM | Cy5-IP20 peptide alone, fluorescence polarization artifact counterscreen;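 active = mean activation over triplicate runs exceeds the adjusted cutoff derived for the parent primary screen, cut at about 19% in these data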;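 also: no PKA protein present so any polarization rise reflects compound interference; 0% = tracer peptide mix alone and 100% = mix with added PKA catalytic subunit; higher means stronger polarization artifact and likely false positive in parent screen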
PKA-R1A act conf = confirmation of PKA-R1A complex activators; shares compounds with PKA-R1A act; Cy5-IP20 fluorescence polarization, PKA-R1A holoenzyme dissociation; activation, % at 11.4 µM; actives 9% (n = 280); AID 504800;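 active = mean activation over replicate wells exceeds the adjusted hit threshold taken from the earlier primary screen, cut at about 20% in these data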;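 also: 0% = holoenzyme mix with DMSO only and 100% = cGMP-activated control wells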
Numbers without * were called inactive; x = not tested or not shown.

SMILES	PKA-R1A act	PKA-R2B activ	Rev-erbA mod	PG9 Ab binder	R1A FP artifact	PKA-R1A act conf
c1nc2nc3c(c(N4CCCC4)n2n1)CCCC3	x	x	-1.5	x	x	x
Cc1cccc(NS(=O)(=O)c2ccc(Oc3ccccc3)cc2)n1	19.5*	-5.4	0.4	0.8	3.0	3.1
CCN(CC)CCOC(=O)C(Cc1ccco1)Cc1cccc2ccccc12 (stereo not given)	23.8*	-2.8	4.0	-3.2	1.1	0.3
Cc1ccccc1NC(=O)OCCN1CCCC12CCC(c1ccccc1)CC2 (stereo not given)	x	x	-4.5	x	x	x
COC(=O)N[C@H](C(=O)N[C@@H](Cc1ccccc1)[C@@H](O)CN(Cc1ccc(-c2ccccn2)cc1)NC(=O)[C@@H](NC(=O)OC)C(C)(C)C)C(C)(C)C	x	x	4.3	x	x	x
CSc1nc2ccc3nc(NC(=O)c4ccc(C)cc4)sc3c2s1	1.5	6.6	8.9	-1.0	x	x
CC(=O)Nc1sc2c(c1-c1nc3ccccc3s1)CNC2	x	x	-9.4	x	x	x
Cc1sc(NC(=O)C2CCCCC2C(=O)O)c(C(N)=O)c1-c1ccccc1 (stereo not given)	18.6*	5.0	-3.5	-3.8	3.4	0.7
CCOc1ccc(-c2nnc3n2N=C(c2ccc(OC)cc2)CS3)cc1	20.3*	-5.4	-5.8	2.0	-1.0	0.8
COc1ccc(C(=O)CSc2nnc(-c3cccnc3)n2-c2ccccc2)cc1	x	x	-2.4	x	x	x
COc1ccc(NC(=O)Cn2nnc(-c3ccccc3NC(=O)c3ccco3)n2)cc1	19.9*	7.5	2.8	0.9	2.2	6.4
COc1ccc(-c2noc(CCC(=O)NCCc3ccccc3)n2)cc1OC	19.2*	1.6	-1.4	-0.2	-1.1	2.2
CCOC(=O)c1cc(C)sc1NC(=O)c1ccc(Cl)s1	19.9*	0.4	1.6	0.3	0.7	-1.6
O=C(CNC(=O)c1ccc(Cl)cc1)NO	x	x	1.8	x	x	x
NC(=O)CSc1nc2ccccc2n1Cc1ccccc1	21.2*	-3.2	-5.2	0.2	2.2	-1.4
N=c1c2c(-c3ccccc3)c(-c3ccccc3)n(CCc3ccccc3)c2ncn1CCO	x	x	-1.9	x	x	x
CCC(=O)N1CCN(c2nnc(-c3ccccc3)c3ccccc23)CC1	4.1	3.1	-5.9	-2.0	x	x
C/C(CC(=O)Nc1ccccn1)=N\NC(=O)c1cnccn1	18.7*	7.2	-3.7	-2.0	2.8	-0.3
O=C1C2C3C=CC(C3)C2C(=O)N1CCC(=O)N1CCc2ccccc21 (stereo not given)	23.4*	-6.5	0.8	3.0	2.2	4.2
Cc1nc2ccc(NC(=O)CCS(=O)(=O)c3ccccc3)cc2s1	-9.8	3.1	4.2	2.7	x	x
COc1ccc(C)cc1NC(=O)CSc1nnc(CC(=O)Nc2cccc(C(F)(F)F)c2)n1C	22.5*	-4.5	-5.2	2.9	5.2	-1.4
CSc1nc(C)cc(/C=C\c2ccccc2)c1C#N	20.2*	1.1	8.7	-2.7	1.4	0.6
O=C(CSc1nc2ccccc2nc1N1CCCC1)N1CCN(c2cccc(C(F)(F)F)c2)CC1	x	x	-8.0	x	x	x
CCC1=NN(C(=O)Cc2ccc(OC)cc2)C(O)(C(F)(F)F)C1 (stereo not given)	18.8*	7.9	-6.1	-0.7	2.9	-1.0
Cc1cc(=O)[nH]c(SCC(=O)Nc2ccc(F)c(F)c2)n1	x	x	1.8	x	x	x
SMILES	PKA-R1A act	PKA-R2B activ	Rev-erbA mod	PG9 Ab binder	R1A FP artifact	PKA-R1A act conf
CC(=O)CSc1nc(N)c(C#N)c(-c2cccs2)c1C#N	-1.0	-0.8	5.3	-0.4	x	x
Cc1ccccc1-n1c(SCC(=O)Nc2ccccc2)nc2nc3c(cc2c1=O)CCCC3	-6.3	8.6	-3.4	-4.3	x	x
CC[C@@H]1OC(=O)C[C@@H](O)[C@H](C)[C@@H](O[C@@H]2O[C@H](C)[C@@H](O)[C@H](N(C)C)[C@H]2O)[C@@H](CCN2C[C@H](C)C[C@H](C)C2)C[C@@H](C)C(=O)/C=C/C(C)=C\[C@@H]1CO[C@@H]1O[C@H](C)[C@@H](O)[C@@H](OC)[C@H]1OC	x	x	-5.2	x	x	x
O=C(CSc1nnc(-c2cccs2)o1)c1ccc(F)cc1	x	x	1.5	x	x	x
N#Cc1c(-c2ccccc2)cc(C2CC2)nc1SCC(=O)O	8.8	-9.5	-6.6	-0.4	x	x
CCOC(=O)C1Nc2ccccc2C2c3ccccc3CC12 (stereo not given)	-0.8	0.0	-0.3	0.1	x	x
CCCCC(=O)Nc1ccc(NC(=O)C2CC2)cn1	19.6*	-0.8	2.1	3.2	5.5	5.1
COc1ccc(NC(=O)c2ccc(C(=O)Nc3ccc(OC)cc3OC)cc2)c(OC)c1	-9.9	-14.7	-1.7	0.1	x	x
COc1ccccc1N=Nc1c(C)n[nH]c1C	18.7*	-5.3	1.1	-1.8	-1.3	0.9
O=C(Nc1c(-c2ccc(C(F)(F)F)cc2)nc2ncccn12)c1ccc(F)cc1	x	x	-4.7	x	x	x
CC1=CC(=O)C(C(C)C)=C/C1=N\OC(=O)c1cccc2nc(C)oc12	19.1*	-0.9	-0.1	-2.8	2.4	2.0
O=C(Nc1ccc(N2CCN(c3ccc(O)cc3)CC2)cc1)Oc1ccccc1	19.8*	15.7	2.2	-1.0	14.5	16.5
CN1C[C@]2(C=C3CCCCC3n3c(=O)n(-c4ccccc4)c(=O)n32)N(C(=O)OCc2ccccc2)C1=NC(=O)c1ccccc1 (stereo not given in full)	x	x	-2.4	x	x	x
CSCC(=O)NCC1(N(C)Cc2ccccc2)Cc2ccccc2C1	12.2	-3.0	-3.4	-3.2	x	x
O=C(CSCc1ccccc1)N1CCN(c2ccccc2)CC1	19.2*	-0.2	-1.8	-1.2	0.8	2.2
CCOC(=O)c1c(NC(=O)CCC(=O)O)sc2c1CCCCC2	19.6*	0.5	2.9	1.4	3.1	9.0
O=C(O)c1ccc(-n2cccn2)c([N+](=O)[O-])c1	20.3*	-0.3	-2.2	2.8	-0.4	2.0
Cc1ccc(S(=O)(=O)NC2CC(C)(C)NC(C)(C)C2)cc1C	19.2*	-1.9	4.9	3.7	1.4	5.0
Cc1noc(NS(=O)(=O)c2ccc(NC(=O)CSc3nc4c(cc3C#N)CCC4)cc2)c1C	12.0	5.3	-0.4	-0.5	x	x
OC[C@H]1O[C@H](O)C[C@@H](O)[C@@H]1O	x	x	4.0	x	x	x
O=C(c1cc2sccc2n1Cc1ccc(F)cc1)N1CCN(c2nc3ccccc3s2)CC1	-4.6	-0.6	0.8	2.4	x	x
CCCC(=O)Nc1nnc(SCC(=O)N2CCCCC2)s1	19.3*	1.5	-4.4	-3.9	-0.5	-0.8
CCOC(=O)c1c(NC(=O)c2c(C(=O)O)cccc2[N+](=O)[O-])sc2c1CCCC2	18.8*	-8.2	0.9	-1.7	3.6	1.4
COc1ccc([C@@H]2[C@@H]3C(=O)N(C(C)(C)C)C(=O)[C@@H]3[C@]3(CC(C)C)C(=O)N(c4cccc(F)c4)C(=O)N23)cc1	19.4*	-1.9	0.1	-0.5	-3.1	-4.6
O=C(COc1ccccc1Cl)NCCc1ccc2c(c1)OCCO2	20.6*	-9.6	10.5	0.9	-3.4	4.2
O=C(/C=C/c1ccco1)NCC1COc2ccccc2O1 (stereo not given)	18.8*	8.1	0.5	1.0	-5.1	-4.1
